Results: PubChem BioAssay
The source made the active and inactive calls.

Legend:
[1] = E. coli DRC41 culture turbidity changes, primary screen, E. coli filamentation inducer project, strain DRC41, OD650, 48 h (AID 1152);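 also: E. coli MC1000 strain DRC41 lacking acrAB efflux pump and sulA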; conditions: E. coli DRC41 (acrAB sulA), higher = more signal, called active from +8 up or from −8 down
[2] = small-molecule binders of probe aLefty1, primary screen, biochemical, small-molecule microarray, 635/667 nm fluorescence (AID 1153); conditions: higher = more signal;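 also: score merges spot fluorescence with signal-to-noise ratio from the scanned slide images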
[3] = PSAC antagonists in infected red cells, primary screen, cell-based, P. falciparum Indochina, OD700, 1 h (AID 1154); conditions: P. falciparum Indochina infected RBC osmotic lysis, higher = more signal, called active from +8 up or from −8 down
[4] = PSAC antagonists in infected red cells, primary screen, cell-based, P. falciparum Indochina, OD700, 2 h (AID 1155);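 also: lysis reports solute entry through the parasite surface anion channel PSAC; channel blockers reduce lysis of infected cells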; conditions: P. falciparum Indochina infected erythrocytes, osmotic lysis OD700; higher = more signal, called active from +8 up or from −8 down
[5] = osmotic lysis modulators in infected erythrocytes, primary screen, PSAC antagonist project, cell-based, P. falciparum Indochina, OD700, 3 h (AID 1156); conditions: higher = more signal, called active from +8 up or from −8 down
[6] = PSAC antagonists in infected red cells, primary screen, cell-based, P. falciparum Indochina, OD700, 18 h (AID 1157); conditions: P. falciparum Indochina infected erythrocytes, osmotic lysis OD700, 18 h; higher = more signal, called active from +8 up or from −8 down
[7] = modulators of S6 phosphorylation in cells, primary screen, cell-based, A549, cytoblot, luminescence, serum-stimulated (AID 1158); conditions: A549 phospho-S6 cytoblot, 5 h, higher = more signal;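 also: serum-stimulated A549 lung adenocarcinoma cells; signal is phosphorylated S6 detected by cytoblot immunostaining with HRP secondary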
[8] = target: NADPH oxidase 2 (Homo sapiens) (UniProt P04839); test: NOX2-dependent H2O2 signal modulators, primary screen, NOX inhibitor project, cell-based, HEK293-NOX2, PMA-stimulated, Amplex Red fluorescence (AID 1159); conditions: 45 min, higher = more signal, called active from +8 up or from −8 down; also: test concentration not given here
Sequence of NADPH oxidase 2 (Homo sapiens) (P04839 whole entry, looked up): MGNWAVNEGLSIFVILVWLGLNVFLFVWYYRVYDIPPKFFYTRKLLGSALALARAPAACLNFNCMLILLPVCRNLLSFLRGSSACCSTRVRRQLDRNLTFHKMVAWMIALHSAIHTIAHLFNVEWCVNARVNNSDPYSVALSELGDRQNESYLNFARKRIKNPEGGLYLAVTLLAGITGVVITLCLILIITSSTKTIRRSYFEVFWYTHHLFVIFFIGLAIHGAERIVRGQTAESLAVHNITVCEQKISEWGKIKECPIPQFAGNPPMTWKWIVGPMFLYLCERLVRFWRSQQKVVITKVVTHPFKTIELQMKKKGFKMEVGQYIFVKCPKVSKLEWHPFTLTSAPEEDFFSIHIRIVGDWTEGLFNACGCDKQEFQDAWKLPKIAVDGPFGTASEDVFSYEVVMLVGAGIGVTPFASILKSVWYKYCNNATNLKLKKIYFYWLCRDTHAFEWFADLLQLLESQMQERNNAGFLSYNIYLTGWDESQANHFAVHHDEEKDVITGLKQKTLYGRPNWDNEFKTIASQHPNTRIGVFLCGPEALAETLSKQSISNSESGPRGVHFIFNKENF

[9] = target: NADPH oxidase 4 (Homo sapiens) (UniProt Q9NPH5); test: NOX4-dependent H2O2 signal modulators, primary screen, NOX inhibitor project, cell-based, HEK293-NOX4, tetracycline-induced, Amplex Red fluorescence (AID 1160); conditions: 45 min, higher = more signal, called active from +8 up or from −8 down
Sequence of NADPH oxidase 4 (Homo sapiens) (Q9NPH5 whole entry, looked up): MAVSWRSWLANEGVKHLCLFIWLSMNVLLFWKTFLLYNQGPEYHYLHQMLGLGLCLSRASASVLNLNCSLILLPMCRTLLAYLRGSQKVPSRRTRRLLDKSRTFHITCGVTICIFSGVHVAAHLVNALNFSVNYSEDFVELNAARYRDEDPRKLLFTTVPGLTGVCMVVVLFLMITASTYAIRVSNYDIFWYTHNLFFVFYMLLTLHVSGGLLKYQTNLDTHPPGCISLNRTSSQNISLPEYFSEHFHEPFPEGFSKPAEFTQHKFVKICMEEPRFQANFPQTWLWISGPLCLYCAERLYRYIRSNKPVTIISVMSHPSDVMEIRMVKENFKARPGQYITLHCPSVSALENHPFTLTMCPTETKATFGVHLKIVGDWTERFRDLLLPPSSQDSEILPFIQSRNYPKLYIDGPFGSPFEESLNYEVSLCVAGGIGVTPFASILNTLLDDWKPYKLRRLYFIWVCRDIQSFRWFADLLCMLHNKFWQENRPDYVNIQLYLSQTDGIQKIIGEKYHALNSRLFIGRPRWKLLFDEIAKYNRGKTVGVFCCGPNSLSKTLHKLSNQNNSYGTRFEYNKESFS

[10] = target: NADPH oxidase 5 (Homo sapiens) (UniProt Q96PH1); test: NOX5-dependent H2O2 signal modulators, primary screen, NOX inhibitor project, cell-based, HEK293-NOX5, Amplex Red fluorescence (AID 1161); conditions: HEK293-NOX5, ionomycin, 45 min, higher = more signal
Sequence of NADPH oxidase 5 (Homo sapiens) (Q96PH1 whole entry, looked up): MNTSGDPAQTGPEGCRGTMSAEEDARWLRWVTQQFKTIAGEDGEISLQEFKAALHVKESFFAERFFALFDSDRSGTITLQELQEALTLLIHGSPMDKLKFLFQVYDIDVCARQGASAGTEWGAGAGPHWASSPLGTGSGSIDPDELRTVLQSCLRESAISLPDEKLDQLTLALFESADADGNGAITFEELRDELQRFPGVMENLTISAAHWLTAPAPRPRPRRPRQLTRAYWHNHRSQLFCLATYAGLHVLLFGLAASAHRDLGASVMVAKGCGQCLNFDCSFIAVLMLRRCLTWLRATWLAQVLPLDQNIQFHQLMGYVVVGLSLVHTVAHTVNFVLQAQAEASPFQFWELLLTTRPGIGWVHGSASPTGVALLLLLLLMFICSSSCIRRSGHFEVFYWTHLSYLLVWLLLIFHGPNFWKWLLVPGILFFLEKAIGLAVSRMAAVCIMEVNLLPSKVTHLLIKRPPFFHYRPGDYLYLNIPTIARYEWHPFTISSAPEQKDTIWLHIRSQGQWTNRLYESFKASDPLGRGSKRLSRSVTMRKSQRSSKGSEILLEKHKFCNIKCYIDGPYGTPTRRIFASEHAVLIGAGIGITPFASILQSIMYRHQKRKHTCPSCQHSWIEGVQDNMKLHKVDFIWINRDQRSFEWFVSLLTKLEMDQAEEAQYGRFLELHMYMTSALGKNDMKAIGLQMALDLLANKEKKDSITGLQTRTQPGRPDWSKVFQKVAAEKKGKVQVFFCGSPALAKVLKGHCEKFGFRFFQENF

[11] = A549 cell viability effects, profiling panel, calcein-AM fluorescence, 48 h, basal (AID 1162); conditions: higher = more signal; also: test concentration not given here
[12] = adipocyte viability effects, profiling panel, cell-based, 3T3-L1 adipocytes, calcein-AM fluorescence, 48 h, basal (AID 1163); conditions: 3T3-L1 adipocytes viability, higher = more signal; also: test concentration not given here
[13] = HepG2 cell viability effects, profiling panel, calcein-AM fluorescence, 48 h, basal (AID 1164); conditions: higher = more signal; also: test concentration not given here
[14] = MM1S cell viability effects, profiling panel, calcein-AM fluorescence, 48 h, basal (AID 1165); conditions: higher = more signal;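 also: viability of MM1S multiple myeloma cells under basal unstimulated conditions; test concentration not given here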
[15] = basal RPMI8226 viability, no added stimulus, profiling panel, cell-based, calcein-AM fluorescence, 48 h, PK04 Diversity Set (AID 1166); conditions: RPMI8226 myeloma viability, higher = more signal;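 also: cells grown under basal conditions without added stimulus; test concentration not given here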
[16] = basal HepG2 mitochondrial membrane potential changes, profiling panel, cell-based, JC-1 fluorescence, 24 h, 100 nL compound (AID 1167); conditions: higher = more signal; also: test concentration not given here
[17] = basal 3T3-L1 adipocyte mitochondrial potential changes, profiling panel, cell-based, JC-1 fluorescence, 3T3-L1 adipocytes, 24 h, 100 nL compound (AID 1168); conditions: JC-1 mitochondrial fluorescence, higher = more signal, called active from +8 up or from −8 down; also: test concentration not given here
[18] = basal RPMI8226 mitochondrial membrane potential changes, profiling panel, cell-based, JC-1 fluorescence, 24 h, 100 nL compound (AID 1169); conditions: RPMI8226 myeloma, JC-1 mitochondrial potential fluorescence, higher = more signal; also: test concentration not given here
[19] = basal MM1S mitochondrial membrane potential changes, profiling panel, cell-based, JC-1 fluorescence, 24 h, 100 nL compound (AID 1170); conditions: higher = more signal; also: test concentration not given here
[20] = A549 lung cancer cell viability effects, profiling panel, resazurin fluorescence, 24 h, PK04 Diversity Set (AID 1171); conditions: higher = more signal, called active from +8 up or from −8 down; also: test concentration not given here

| Structure (SMILES) | z-score [1] | composite z-score [2] | z-score [3] | z-score [4] | z-score [5] | z-score [6] | z-score [7] | z-score [8] | z-score [9] | z-score [10] | z-score [11] | z-score [12] | z-score [13] | z-score [14] | z-score [15] | z-score [16] | z-score [17] | z-score [18] | z-score [19] | z-score [20] |
| --- | --- | --- | --- | --- | --- | --- | --- | --- | --- | --- | --- | --- | --- | --- | --- | --- | --- | --- | --- | --- |
| COCCOC(=O)N1C(=O)[C@@]2(c3cc(C#CCC(C(=O)OC)C(=O)OC)ccc31)[C@H](C(N)=O)[C@H]1C(=O)O[C@H](c3ccccc3)[C@H](c3ccccc3)N1[C@@H]2c1ccc(OCCO)cc1 | -0.886 (inactive) | 0.146 | 28.9 (active) | 16.1 (active) | -1.71 (inactive) | 2.01 (inactive) | -0.275 | 1.75 (inactive) | 1.24 (inactive) | 0.515 | -0.0635 | 0.0923 | 0.103 | -2.16 | -3.21 | -1.47 | 0.47 (inactive) | -1.09 | -1.26 | 0.214 (inactive) |
| NC(=O)NCC#Cc1ccc2c(c1)[C@]1(C(=O)N2)[C@H](C(=O)Nc2nc3ccccc3s2)[C@H]2C(=O)O[C@H](c3ccccc3)[C@H](c3ccccc3)N2[C@@H]1c1ccc(OCCO)cc1 | 0.197 (inactive) | 0.309 | 1.93 (inactive) | 1.1 (inactive) | -0.166 (inactive) | 0.737 (inactive) | 0.169 | 0.681 (inactive) | 0.611 (inactive) | 0.715 | -0.163 | 0.466 | -1.43 | -0.231 | -0.349 | -3.18 | 0.272 (inactive) | -1.14 | -1.88 | 0.767 (inactive) |
| O=C1NC(=O)C2C1C=CC(C(O)c1ccc(F)cc1)N2Nc1ccccn1 (stereo not given) | -1.99 (inactive) | 0.0378 | 1.02 (inactive) | 1.23 (inactive) | -0.02 (inactive) | 0.753 (inactive) | -0.727 | -1.01 (inactive) | -2.92 (inactive) | -2.12 | -1.12 | -0.182 | 0.417 | -0.416 | -0.395 | -1.53 | -0.311 (inactive) | 0.734 | 0.247 | -1.11 (inactive) |
| COC(=O)C1(CC(C)C)C=C2C(=C(C(C)C)C(=O)C2C)CN1 (stereo not given) | -1.85 (inactive) | 0.302 | 1.06 (inactive) | -0.385 (inactive) | 1.07 (inactive) | 0.274 (inactive) | -0.38 | 0.377 (inactive) | -1.05 (inactive) | -2.44 | -1.49 | -0.404 | -1.43 | 0.0112 | -1.31 | -1.31 | -1.46 (inactive) | 0.105 | -0.919 | -0.697 (inactive) |
| CC(C)CNC(=O)[C@@H]1c2ccccc2C(=O)N(C(C)C)[C@H]1c1ccc(CO)cc1 | 0.941 (inactive) | -0.0559 | 0.747 (inactive) | -0.483 (inactive) | -0.758 (inactive) | -0.779 (inactive) | 1.85 | -0.215 (inactive) | 0.443 (inactive) | 0.887 | 0.456 | 1.27 | 1.15 | 0.333 | 1.49 | 1.49 | 1.29 (inactive) | 0.793 | -0.357 | -0.174 (inactive) |
| CC(C)C[C@H]1NC(=O)[C@H](Cc2ccccc2)NC(=O)[C@@]23C(=O)N[C@@H](Cc4ccccc4)C2[C@H](C)[C@@]2(C)O[C@H]2C3/C=C/C/C=C\CNC1=O (stereo not given in full) | -1 (inactive) | -0.145 | 0.133 (inactive) | -0.209 (inactive) | 0.0708 (inactive) | -0.308 (inactive) | -0.129 | 1.05 (inactive) | 0.819 (inactive) | -1.37 | -0.0322 | 0.13 | -1.04 | -0.356 | -0.718 | -1.07 | 0.0338 (inactive) | 0.478 | 0.704 | 0.395 (inactive) |
| N#Cc1ccc(C(O)C2C=CC3C(=O)N(c4ccccc4)C(=O)C3N2Nc2ccc([N+](=O)[O-])cc2)cc1 (stereo not given) | -0.955 (inactive) | 0.391 | 25.8 (active) | 12.8 (active) | 2.25 (inactive) | 1.56 (inactive) | -0.283 | -0.562 (inactive) | -2.25 (inactive) | -1.83 | -0.211 | -1.46 | 0.436 | -0.0671 | -0.333 | -2.66 | -1.78 (inactive) | 0.5 | -1.43 | -0.233 (inactive) |
| COCCOC(=O)N1C(=O)[C@@]2(c3cc(C#CCC(C(=O)OC)C(=O)OC)ccc31)[C@H](C(=O)N1CCc3cc(OC)c(OC)cc3C1)[C@H]1C(=O)O[C@H](c3ccccc3)[C@H](c3ccccc3)N1[C@@H]2c1ccc(O)cc1 | -0.0961 (inactive) | 0.191 | 0.577 (inactive) | 0.524 (inactive) | -0.5 (inactive) | 0.0513 (inactive) | -0.111 | 1.91 (inactive) | 0.862 (inactive) | 0.912 | 0.373 | 0.643 | 0.391 | -0.422 | -1.54 | 0.448 | -0.216 (inactive) | 0.109 | 0.516 | 0.0392 (inactive) |
